According to PubChem BioAssay (NCI):
Compounds without any hit were thinned out: in the full panel of roughly 79,000, 15% have a hit. A number with no mark means an inactive call. Activity calls are given as the source filed them. No stated cut-off is given here; in the data, active means growth inhibition above about 70%; inactive means the rest.

assay: NCI Yeast Anticancer Drug Screen. Data for the sgs1 mgt1 strain (AID 161);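 further: 0% = growth of cultures given vehicle only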; conditions: S. cerevisiae sgs1 mgt1 strain, at 50.0 µM, active compounds read high
How it was run: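 Inhibition of yeast growth, normalised to vehicle-treated controls, is reported for a strain bearing genetic alterations in DNA damage repair.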

| SMILES | growth inhibition |
| --- | --- |
| CCC/C(Cl)=N\OC(=O)Nc1cccc(C(F)(F)F)c1 | 85.8% (active) |
| [O-][n+]1c2ccc(O)cc2nc2ccc(Cl)cc21 | 67% |
| Clc1ccccc1C1OC1c1ccccc1Cl (stereo not drawn) | 44.9% |
| c1ccc2c(c1)c1ncccc1c1nccnc21 | 0% |
| CC(=O)Nc1ccc2c(c1)C(=Nc1ccc(C(=O)O)cc1)c1ccccc1-2 | 74% (active) |
| COc1ccc(OC)c2cc3ccccc3cc12 | 73.1% (active) |
| COc1cc(C2c3cc4c(cc3OC(NNc3ccccc3)C2C)OCO4)cc(OC)c1OC (stereo not drawn) | 20.6% |
| O=C1c2cc([N+](=O)[O-])ccc2-c2cccc(F)c21 | 67.3% |
| CCCCCCCCCCCC(=O)N(C)C | 93.2% (active) |
| CCCCCCCCCCCC1=C(O)C(=O)C=C(O)C1=O | 46.9% |
| Cc1ccc(CSC(N)=Nc2ccccc2)cc1C | 53.2% |
| CCCCCCCCCCC1CCC(=O)O1 (stereo not drawn) | 91.2% (active) |
| O=[N+]([O-])c1cc(CCl)ccc1CCl | 98.5% (active) |
| Nc1ccc2c(c1)C(=O)c1cccc(N)c1C2=O | 42.9% |
| CCCCCCCCCCNC(=O)OCC | 83.7% (active) |
| CC1=C(C)Cc2c(O)ccc(O)c2C1 | 33.8% |
| COc1ccc2c(c1)C(=O)c1ccccc1C2 | -5.05% |
| CCC(=O)OCCn1c2nc(=O)[nH]c(=O)c-2nc2cc(C)c(C)cc21 | 57.5% |
| O=C(OCCN1CCCCCC1)C(c1ccsc1)C1CCCCC1 (stereo not drawn) | 84% (active) |
| Oc1c(Br)cc(Br)cc1C1CCCCC1 | 91.8% (active) |

| SMILES | growth inhibition |
| --- | --- |
| CC1(C)[C@@H]2CC[C@]1(C)[C@H](OC(=O)CSC#N)C2 | 98.6% (active) |
| S=C(N/N=C(/c1ccccc1)c1ccccn1)N1CCCCCC1 | 85.4% (active) |
| Cc1ccc2[nH]c3c(C)c4cc[n+](C)cc4c(C)c3c2c1 | 85.7% (active) |
| CNC(=O)OCc1c(COC(=O)NC)c(-c2ccc(-c3ccccc3)cc2)n(C)c1C | -2.7% |
| COc1ccccc1/C=C1\Sc2scc(-c3cccc([N+](=O)[O-])c3)[n+]2C1=O | 89.3% (active) |
| O=[N+]([O-])c1ccc2c(c1)C(N1CCN(CCO)CC1)Cc1ccc(F)cc1S2 (stereo not drawn) | 72.8% (active) |
| Cc1ccc(CCC2=CCCc3c2ccc2ccccc32)cc1 | 33% |
| O=[N+]([O-])c1cccc2nccc(NCCCO)c12 | 73.8% (active) |
| Cc1ccc(-n2cc(-c3ccc(Cl)cc3)c(C#N)c2N)cc1 | 67.6% |
| Cc1ccc(S/N=C\c2ccccc2O)cc1 | 62% |
| O=C(O)C1OC1(c1cccc(Cl)c1)c1ccccc1Cl (stereo not drawn) | 93.1% (active) |
| NC(=S)N/N=C\c1nccc2ccccc12 | 99% (active) |
| Clc1cccc(C(Nc2nncs2)Nc2nncs2)c1Cl | 66.5% |
| O=C(OCC=C1CCCC1)c1cc([N+](=O)[O-])cc([N+](=O)[O-])c1 | 2.55% |
| O=C(Nc1ccccc1)C(=O)C(C(=O)c1ccccc1)C(c1ccccc1)c1ccccc1 (stereo not drawn) | 29.4% |
| N#CN1C2CCC1CC(=O)C2 | 77.4% (active) |
| COc1ccccc1C(=O)OCC1CCCN2CCCCC12 (stereo not drawn) | 91.6% (active) |
| CCNc1nnc(CSc2nc(-c3ccccc3)c(-c3ccccc3)[nH]2)s1 | 64.8% |
| O=C1c2ccccc2-c2n[nH]c3cccc1c23 | 78.1% (active) |

assay: NCI Yeast Anticancer Drug Screen. Data for the CLN2oe strain (AID 163);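 further: 0% = growth of vehicle-only control cultures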; conditions: S. cerevisiae CLN2oe strain, at 1.2 µM, active compounds read high
How it was run: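 Here, growth inhibition in a cell-cycle-altered yeast strain after compound exposure was quantified against vehicle control growth.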

| SMILES | growth inhibition [%] |
| --- | --- |
| CCC/C(Cl)=N\OC(=O)Nc1cccc(C(F)(F)F)c1 | 15 |
| [O-][n+]1c2ccc(O)cc2nc2ccc(Cl)cc21 | 0 |
| Clc1ccccc1C1OC1c1ccccc1Cl (stereo not drawn) | -3 |
| c1ccc2c(c1)c1ncccc1c1nccnc21 | 0 |
| CC(=O)Nc1ccc2c(c1)C(=Nc1ccc(C(=O)O)cc1)c1ccccc1-2 | 1 |
| COc1ccc(OC)c2cc3ccccc3cc12 | 12 |
| COc1cc(C2c3cc4c(cc3OC(NNc3ccccc3)C2C)OCO4)cc(OC)c1OC (stereo not drawn) | 41 |
| O=C1c2cc([N+](=O)[O-])ccc2-c2cccc(F)c21 | -2 |
| CCCCCCCCCCCC(=O)N(C)C | 2 |
| CCCCCCCCCCCC1=C(O)C(=O)C=C(O)C1=O | -7 |
| Cc1ccc(CSC(N)=Nc2ccccc2)cc1C | 6 |
| CCCCCCCCCCC1CCC(=O)O1 (stereo not drawn) | 0 |
| O=[N+]([O-])c1cc(CCl)ccc1CCl | 10 |
| Nc1ccc2c(c1)C(=O)c1cccc(N)c1C2=O | -2 |
| CCCCCCCCCCNC(=O)OCC | 0 |
| CC1=C(C)Cc2c(O)ccc(O)c2C1 | -10 |
| COc1ccc2c(c1)C(=O)c1ccccc1C2 | -3 |
| CCC(=O)OCCn1c2nc(=O)[nH]c(=O)c-2nc2cc(C)c(C)cc21 | -7 |
| O=C(OCCN1CCCCCC1)C(c1ccsc1)C1CCCCC1 (stereo not drawn) | 10 |
| Oc1c(Br)cc(Br)cc1C1CCCCC1 | 22 |

| SMILES | growth inhibition [%] |
| --- | --- |
| CC1(C)[C@@H]2CC[C@]1(C)[C@H](OC(=O)CSC#N)C2 | -3 |
| S=C(N/N=C(/c1ccccc1)c1ccccn1)N1CCCCCC1 | 5 |
| Cc1ccc2[nH]c3c(C)c4cc[n+](C)cc4c(C)c3c2c1 | 42 |
| CNC(=O)OCc1c(COC(=O)NC)c(-c2ccc(-c3ccccc3)cc2)n(C)c1C | -29 |
| COc1ccccc1/C=C1\Sc2scc(-c3cccc([N+](=O)[O-])c3)[n+]2C1=O | 46 |
| O=[N+]([O-])c1ccc2c(c1)C(N1CCN(CCO)CC1)Cc1ccc(F)cc1S2 (stereo not drawn) | -6 |
| Cc1ccc(CCC2=CCCc3c2ccc2ccccc32)cc1 | -5 |
| O=[N+]([O-])c1cccc2nccc(NCCCO)c12 | 11 |
| Cc1ccc(-n2cc(-c3ccc(Cl)cc3)c(C#N)c2N)cc1 | -6 |
| Cc1ccc(S/N=C\c2ccccc2O)cc1 | 2 |
| O=C(O)C1OC1(c1cccc(Cl)c1)c1ccccc1Cl (stereo not drawn) | 15 |
| NC(=S)N/N=C\c1nccc2ccccc12 | 0 |
| Clc1cccc(C(Nc2nncs2)Nc2nncs2)c1Cl | -1 |
| O=C(OCC=C1CCCC1)c1cc([N+](=O)[O-])cc([N+](=O)[O-])c1 | -6 |
| O=C(Nc1ccccc1)C(=O)C(C(=O)c1ccccc1)C(c1ccccc1)c1ccccc1 (stereo not drawn) | 5 |
| N#CN1C2CCC1CC(=O)C2 | 12 |
| COc1ccccc1C(=O)OCC1CCCN2CCCCC12 (stereo not drawn) | 8 |
| CCNc1nnc(CSc2nc(-c3ccccc3)c(-c3ccccc3)[nH]2)s1 | 5 |
| O=C1c2ccccc2-c2n[nH]c3cccc1c23 | -52 |
